Where “and” joins values, the source holds several entries; their conditions need not be identical. Equal entries are not always repeated. Results filed as inconclusive are left out. A number with no mark means an inactive call. Calls of active or inactive are those of the source. The call rests on the fitted dose curve; in most records, active means well fitted inhibition curve with a large enough effect in the repeat runs; inconclusive means weak or mixed curves; inactive means no such curve, though single readings can be large or run the other way.
On the % scale 0 is the no-effect control and ±100 the full control effect; potency means the concentration at half of the fitted maximal effect.

The target in this assay is Cytochrome P450 2C9 (Homo sapiens) (UniProt P11712). The experiment in a line: Cytochrome P450 family 2 subfamily C member 9 (CYP2C9) small molecule antagonists: luciferase biochemical (cell-free) qHTS assay (AID 1645842). Further: nearly all actives have a fitted effect of over 55% in size. The conditions noted are these: P450-Glo CYP2C9 enzyme assay, luciferin luminescence; series mostly up to 57.4 µM; activity change, negative = inhibition: at the top concentration. The essentials: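 P450-Glo CYP2C9 system: proluciferin substrate with enzyme in mix containing 0.4% BSA, 10 min at room temperature, then NADPH regeneration solution added and incubated 1 h at 37C. Detection reagent stopped reaction; luminescence read after 20 min as RLU.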
Chain of Cytochrome P450 2C9 (Homo sapiens) (P11712 whole entry, looked up): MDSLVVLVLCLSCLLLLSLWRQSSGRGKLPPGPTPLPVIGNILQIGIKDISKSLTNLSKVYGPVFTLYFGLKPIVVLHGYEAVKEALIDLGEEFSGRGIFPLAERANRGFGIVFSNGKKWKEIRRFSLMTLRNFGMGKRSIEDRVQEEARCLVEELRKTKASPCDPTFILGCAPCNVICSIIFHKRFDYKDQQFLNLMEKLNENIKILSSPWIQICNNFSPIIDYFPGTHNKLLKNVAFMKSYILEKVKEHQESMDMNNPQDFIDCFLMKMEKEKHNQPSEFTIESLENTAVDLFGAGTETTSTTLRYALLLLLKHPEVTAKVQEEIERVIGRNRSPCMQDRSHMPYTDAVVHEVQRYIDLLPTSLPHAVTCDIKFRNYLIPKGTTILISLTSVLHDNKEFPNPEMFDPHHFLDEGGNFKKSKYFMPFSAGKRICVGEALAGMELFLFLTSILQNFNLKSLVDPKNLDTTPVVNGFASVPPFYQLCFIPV
`COC[C@@H](NC(C)=O)C(=O)NCc1ccccc1`: the “activity change, negative = inhibition” value was -1.44%.
Still for that read-out and setting: the figure for `CN1C[C@H](CNC(=O)OCc2ccccc2)C[C@@H]2c3cccc4c3c(cn4C)C[C@H]21` is -11%; for `C=C1CC[C@@]2(O)[C@H]3Cc4ccc(O)c5c4[C@@]2(CCN3CC2CC2)[C@H]1O5` it is 0.712%.
As to `C[C@@H]1O[C@@H](O[C@H]2C[C@@H](O)[C@]3(CO)[C@H]4[C@H](O)C[C@]5(C)[C@@H](C6=CC(=O)OC6)CC[C@]5(O)[C@@H]4CC[C@]3(O)C2)[C@H](O)[C@H](O)[C@H]1O`, the “activity change, negative = inhibition” value is 15.2%.
Regarding `NN=C(N)N`, the “activity change, negative = inhibition” value was 12.5%.
Consider `NCCc1cc(O)c(O)cc1O`, for which the “activity change, negative = inhibition” value is -17.1%.
Still for that read-out and setting: then `CC(C)NCC(O)c1ccccc1Cl` (stereo not drawn), with 2.89%; and `CC(C)CC(N(C)C)C1(c2ccc(Cl)cc2)CCC1` (stereo not drawn), with 7.42%; and `C[C@]12CCC(=O)C(O)=C1CC[C@@H]1[C@@H]2CC[C@]2(C)C(=O)CC[C@@H]12`, with -21.1%.
Take `Cn1c(CCCC(=O)O)nc2cc(N(CCCl)CCCl)ccc21`: the “activity change, negative = inhibition” value was 8.39%.
For `CC(C)(C)NCC(O)c1cc(Cl)c(N)c(Cl)c1` (stereo not drawn), the “activity change, negative = inhibition” value was 7.19%.
Regarding `CCC(COC(=O)c1cc(OC)c(OC)c(OC)c1)(c1ccccc1)N(C)C` (stereo not drawn), the Potency is 13.8 µM (active).
For the compound `CCCC1CCCCN1` (stereo not drawn), the “activity change, negative = inhibition” value is 1.78%.
Turning to `C[C@]12CC[C@H]3[C@@H](CCC4=CC(=O)CC[C@@H]43)[C@@H]1CC[C@@H]2OC(=O)CCc1ccccc1`, the Potency is 27.5 µM (active).
Take `Cn1cc(C2=C(c3cn(C4CCN(Cc5ccccn5)CC4)c4ccccc34)C(=O)NC2=O)c2ccccc21`: the Potency was 3.09 µM (active).
`O=C1CC[C@@]2(O)[C@H]3Cc4ccc(O)c5c4[C@@]2(CCN3CC2CC2)[C@H]1O5`: the “activity change, negative = inhibition” value was -5.82%.
Same read-out and setting: the figure for `CC(CCc1ccccc1)NC(C)C(O)c1ccc(O)cc1` (stereo not drawn) is -22.9%.
Turning to `O=C(O)C(=O)c1cn(Cc2ccccc2)c2ccc(-c3ccc(OC(F)(F)F)cc3)cc12`, the Potency is 16.9 µM (active).
Take `Cc1cccc(C)c1NC(=O)CN1CCCC1=O`: the “activity change, negative = inhibition” value is 2.29%.
As to `Cc1cccc(C)c1NC1=NCCCS1`, the “activity change, negative = inhibition” value is 10.4%.
`NCC1(CC(=O)O)CCCCC1`: the “activity change, negative = inhibition” value was 16.6%.
For the compound `NCC(CC(=O)O)c1ccc(Cl)cc1` (stereo not drawn), the activity change, negative = inhibition was 15.7% [at 0.91 µM].
Regarding `Cc1sc2c(c1C)C(c1ccc(Cl)cc1)=N[C@@H](CC(=O)OC(C)(C)C)c1nnc(C)n1-2`, the Potency is 10.7 µM (active).
Still for that read-out and setting: the figure for `CNC(=O)c1ccc(N2C(=S)N(c3ccc(C#N)c(C(F)(F)F)c3)C(=O)C23CCC3)cc1F` is 16.9 µM (active); for `Oc1ccc(Cl)cc1Cc1ccccc1` it is 9.31 µM (active) and 12.3 µM (active).
Turning to `O=[N+]([O-])c1cc([As](=O)(O)O)ccc1O`, the “activity change, negative = inhibition” value was 10.9%.
Regarding `CC(C)=CC1C(C(=O)OCc2cccc(Oc3ccccc3)c2)C1(C)C` (stereo not drawn), the Potency was 3.89 µM (active).
For `N[C@@H]1C[C@H]1c1ccccc1`, the Potency is 21.9 µM (active).
Regarding `CCC(C(N)=O)N1CCCC1=O` (stereo not drawn), the “activity change, negative = inhibition” value is 1.26%.
`C#CCN(C)[C@H](C)Cc1ccccc1`: the “activity change, negative = inhibition” value is 7.07%.
With `CC(=O)Nc1cc([As](=O)(O)O)ccc1O`, the “activity change, negative = inhibition” value was -3.24%.
Turning to `c1ccc2c(c1)Nc1ccccc1S2`, the Potency entry was “inactive”.
As to `NCC(O)c1ccc(O)cc1` (stereo not drawn), the “activity change, negative = inhibition” value was 3.8%.
On the same count and under the same terms, the figure for `OCCOc1ccccc1` is 20%.
As for `C=C(C)[C@H]1Cc2c(ccc3c2O[C@@H]2COc4cc(OC)c(OC)cc4[C@@H]2C3=O)O1`, the Potency is 6.17 µM (active).
As for `CN1CCN(C(=O)O[C@H]2c3nccnc3C(=O)N2c2ccc(Cl)cn2)CC1`, the “activity change, negative = inhibition” value was -0.93%.
Take `CN1C(=S)CN=C(c2ccccc2)c2cc(Cl)ccc21`: the Potency was 12.3 µM (active).
For `FC(F)(F)c1cccc(C2=CCN(CCc3ccc4ccccc4c3)CC2)c1`, the “activity change, negative = inhibition” value is 26.2%.

(Values after PubChem BioAssay (NCATS).)
